Pf growth 96h: inhibits malaria parasite growth, 96 h; P. falciparum luciferase reporter growth, 96 h; Potency, µM (titrated, usually from 28.7 µM), inactives show at the highest dose activity change, negative = inhibition, most hits filed as inhibitors; actives 6.9% (n = 320,000); AID 504834; further: on the % scale 0 is the no-effect control and ±100 the full control effect
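Luminescence readout: decreased luciferase signal marks inhibited growth of reporter-expressing P. falciparum in infected red cells (2% hematocrit, 0.05% parasitemia final), exposed to compound two generations (96 h, 37 C, 5% CO2).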
Sm TGR block: inhibitors of Schistosoma mansoni thioredoxin glutathione reductase; AID 485364; purified TGR, DTNB reduction, TNB absorbance 405 nm; Q962Y6; Potency, µM (top dose mostly 114 µM), inactives show top-dose activity change, negative = inhibition, most hits filed as inhibitors; actives 3% (n = 360,000); further: on the % scale 0 is the no-effect control and ±100 the full control effect; nearly all actives have a fitted effect of over 60% in size
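Kinetic colorimetric format: TGR-catalysed, NADPH-driven DTNB reduction monitored via TNB absorbance. Enzyme dispensed at 20 nM; compound exposure 15 min at room temperature before reaction start.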
Pf growth 48h: inhibits P. falciparum growth in the first generation, 48 h. actives 5.9% (n = 310,000). P. falciparum luciferase growth in erythrocytes, 48 h. Potency, µM (titrated, usually from 28.7 µM), inactives show at the highest dose activity change, negative = inhibition, hits mostly inhibitors. AID 504832; further: on the % scale 0 is the no-effect control and ±100 the full control effect
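A one-generation exposure of luciferase-tagged malaria parasites in RPMI 1640/Albumax erythrocyte culture, 37 C and 5% CO2. Inhibition is inferred from decreased luminescence after adding detection reagent.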
SARS PLP yeast: SARS-CoV PLP inhibition in yeast. S. cerevisiae expressing SARS-CoV PLpro, growth rescue. Potency, µM (highest dose often 32.9 µM), without a hit: at the top dose activity, positive = growth rescue, hits mostly activators. actives 0.19% (n = 330,000); calls by dose curve; further: 0% is about no effect; nearly all actives have a fitted effect of over 55% in size
Active calls of the source: *; i = inactive; ? = inconclusive; . = no result given; [ ] = remark or other dose. A selection: hits, their analogues and other compounds. The true share with any hit is near 12%. Unless noted, the call rests on the fitted dose curve; in most records, active means well fitted curve in the direction sought with a large enough effect; inconclusive means small, poorly fitted or top-dose-only effect, or another doubt; inactive means no such curve, though single readings can be large; an effect the other way counts as inactive or inconclusive. Potency means the concentration at half of the fitted maximal effect.

SMILES	Pf growth 96h	Sm TGR block	Pf growth 48h	SARS PLP yeast
Cn1cccc1/C=C1/C(=O)NC(=O)N(Cc2ccc(F)cc2)C1=O	6%	-11%	5%	2%
CN(C)CCCN(C(=O)c1ccc(S(=O)(=O)N2CCOCC2)cc1)c1nc2cc3c(cc2s1)OCO3	5%	-13%	?	-4%
c1cnc2ccc(C(c3nnnn3C3CCCCC3)N3CCN4CCCC4C3)cc2c1 (centres undefined)	.	-17%	?	2%
CCCN(CCC)CCCNC(=O)c1nn(-c2cccc(OC)c2)c(=O)c2ccccc12	12µM*	4%	?	1%
COCCN(CC(=O)NCC1CCCO1)C(=O)CCC(=O)Nc1cc(C)on1 (centres undefined)	1.7µM*	0%	19%	-3%
O=C(/C=C/c1ccc(Cl)cc1)c1cccnc1	?	14µM*	.	-45%
COc1ccc(NC2CCCN(C(=O)c3c(C)noc3C)C2)cc1 (centres undefined)	1.9µM*	7%	?	2%
C=CCn1c(SCC(=O)Nc2c(C)n(C)n(-c3ccccc3)c2=O)nc2scc(-c3ccccc3)c2c1=O	?	-8%	.	16%
O=C(C1CC1)N1CCc2cc(Br)cc(S(=O)(=O)N3CCN(c4cccc(C(F)(F)F)c4)CC3)c21	.	0%	.	.
CCOc1cc(N2CCOCC2)c(OCC)cc1NC(=O)c1cc(S(=O)(=O)N2CCOCC2)ccc1F	.	.	.	1%
COC(=O)c1ccccc1NC1=C/C(=N\S(=O)(=O)c2ccc(C(=O)O)cc2)c2ccccc2C1=O	13%	14µM*	1.5µM*	-10%
CCc1cccc(NC(=O)Cn2c(=O)n(CC3CCC(C(=O)NCCc4ccccc4)CC3)c(=O)c3ccccc32)c1 (centres undefined)	.	-2%	.	.
Cc1ccc(NC(=O)COCc2cc(-c3cccs3)on2)cc1Cl	.	4%	.	.
COc1ccc(/C=C/C(=O)Nc2cccc(S(=O)(=O)N3CCCC3)c2)cc1OC	?	12%	13µM*	-1%
Cc1cccc(N/C=C/C(=O)c2cccs2)c1C	4.7µM*	6%	168%	-22%
O=C1c2ccccc2NC2CCCCCN12 (centres undefined)	?	2%	-16%	-10%
OCCCc1nc2n(n1)C(c1ccccc1)C=C(c1ccc(F)cc1)N2 (centres undefined)	-13%	20µM*	?	15%
CSc1nc(=S)n(-c2ccc([N+](=O)[O-])cc2)c(C)c1C(C)=O	?	9%	1%	9%
CCc1nc(N2CCOCC2)c(C#N)c2c1CCCC2	-21%	-5%	13%	1%
O=C(c1cc2c(=O)n3ccccc3nc2s1)N1CCOCC1	5.2µM*	3%	111%	-1%
CC(C)(C)OC(=O)NCCCC[C@H](NC(=O)c1[nH]cnc1C(=O)Nc1ccc(Cl)cc1)C(=O)OC(C)(C)C	5.9µM*	3%	5.2µM*	0%
CCN(CC)c1ccc(/C=C/C(=O)c2ccc(Br)cc2)cc1	-9%	-14%	22%	-18%
Cc1ccccc1N1C(=O)/C(=C/c2ccco2)C(=O)NC1=S	7%	45µM*	4%	0%
O=C(NCc1ccccn1)c1ccc(CS(=O)(=O)Cc2ccc(Cl)cc2)o1	42%	28µM*	11%	1%
O=C(CNC(=O)OCc1ccccc1)Nc1ccc(F)cc1	-6%	-12%	-6%	4%
SMILES	Pf growth 96h	Sm TGR block	Pf growth 48h	SARS PLP yeast
O=C(NCc1ccco1)/C(=C/c1ccco1)NC(=O)c1ccc(Br)o1	?	40µM*	?	25%
CC1CC(C)CN(S(=O)(=O)c2cccc(C(=O)N3CCN(c4ccc(F)cc4)CC3)c2)C1 (centres undefined)	?	-6%	12µM*	2%
COc1ccc(N(C)S(=O)(=O)c2cccc(C(=O)NC3CCCCC3C)c2)cc1 (centres undefined)	?	-8%	?	-2%
O=c1[nH]c2ccccc2n1CCCN1CCCCC1	?	-2%	-12%	1%
COc1cccc(CNS(=O)(=O)c2ccc3c(c2)N(C(C)=O)CCO3)c1	?	-8%	10%	17%
CC(Oc1ccccc1)C(=O)N=C1SC2CS(=O)(=O)CC2N1Cc1ccccc1 (centres undefined)	22%	8%	-16%	11%
Cc1cccc(Nc2nnc(-c3ccc(C(=O)N4C[C@H]5C[C@H](C4)c4cccc(=O)n4C5)cc3)c3ccccc23)c1	3.7µM*	2%	?	1%
CCN(CC)C(=O)Cn1cc(SCC(=O)NC)c2ccccc21	12µM*	1%	14%	0%
COC(=O)CN(C(=S)Nc1ccc(F)cc1)C1CC(=O)N(c2ccccc2)C1=O (centres undefined)	7%	-1%	10µM*	23%
COc1cnc(-c2ccccn2)nc1Oc1ccc(F)cc1F	10µM*	5%	10µM*	11%
CN1CCN(C(c2ccccc2)c2ccccc2)CC1	6%	6%	?	.
COC(=O)C1=C(N)Oc2cc(C)n(CCCn3ccnc3)c(=O)c2C1c1ccc(Cl)cc1 (centres undefined)	4.7µM*	3%	3.3µM*	1%
Cc1cc(NC(=O)CSc2nc3cc(Cl)ccc3c(=O)n2C(C)C)no1	0%	4%	0%	-4%
COc1ccc(Cn2nnc3c(=O)[nH]c(C4CCN(C(=O)c5ccc(C)cc5)CC4)nc32)cc1OC	.	-10%	.	.
CCc1cccc(NC(=O)c2cc3c(=O)oc4ccc(C)cc4c3s2)c1	.	-2%	.	.
NS(=O)(=O)c1ccc(NC(=S)Nc2ccc(C(=O)N3CCCCC3)cc2)cc1	-23%	45µM*	1%	0%
O=[N+]([O-])c1ccc(N2CCN(S(=O)(=O)c3ccccc3)CC2)cc1NCC1CCCO1 (centres undefined)	?	4%	8%	-7%
CCCCOC(=O)c1ccc(NC(=S)N2CCN(c3ncc4c(=O)c(C(=O)O)cn(CC)c4n3)CC2)cc1	1.3µM*	6%	2.6µM*	-1%
Cc1cc(C)nc(SCC(=O)NCc2ccco2)n1	?	56µM*	6%	2%
C/C(=N\NC(=O)c1ccncc1)c1cccc(NC(=O)c2ccc(Cl)s2)c1	42%	-9%	28%	?
O=C(CSc1nc2ccccc2n1Cc1ccccc1)N/N=C/c1ccccc1C(=O)O	-13%	0%	?	0%
CCOCCn1ccc2c(OCC(=O)Nc3cccc([N+](=O)[O-])c3)cccc2c1=O	.	6%	.	.
COc1ccc(NC(=O)C2CC(=O)N(CCc3ccc(F)cc3)C2)c(OC)c1 (centres undefined)	-4%	0%	-4%	4%
Cc1cc(=O)n2nc(N(C)CC(=O)NCc3cccc(Br)c3)sc2n1	.	2%	.	.
CCOC(=O)N1CCC(NC(=O)CS(=O)Cc2nc(-c3ccccc3C)oc2C)CC1 (centres undefined)	37%	13µM*	-7%	-1%
Cc1ccccc1-n1c(=O)/c(=C\c2ccco2)s/c1=C(/C#N)C(=O)Nc1ccccc1	10%	0%	1.5µM*	?
Cc1ccc(-n2c(=O)cc(N3CCN(c4ccccc4Cl)CC3)[nH]c2=O)cc1	.	2%	.	.
CCc1ccc(S(=O)(=O)/N=C2\C=C(Nc3ccc(C(=O)O)cc3)C(=O)c3ccccc32)cc1	3.7µM*	-9%	2.3µM*	-2%
COC(=O)c1c(NC(C)=O)sc2c1CCN(Cc1ccccc1)C2	4%	0%	-3%	-3%

Assay outcomes: PubChem BioAssay, National Center for Advancing Translational Sciences (NCATS)
